Assay results: PubChem BioAssay (Tox21)
Unmarked numbers belong to inactive results. Inconclusive results are not listed. Where a call stands in place of a potency, no number is given. The source made the active and inactive calls. Unless noted, calls follow the shape of the dose curve; as a rule, active = well fitted curve in the direction sought with a large enough effect in the repeat runs; inconclusive = weak or mixed curves; inactive = no such curve, though single readings can be large; an effect the other way counts as inactive or inconclusive.

Legend:
[1] = molecular target: Estrogen receptor beta (Homo sapiens) (UniProt Q92731); assay: qHTS assay to identify small molecule agonists of the estrogen receptor beta (ER-beta) signaling pathway (AID 1259377; active = well fitted activation curve with a large enough effect in the signal ratio in the repeat runs, not every such curve was filed as active; the % refers to the signal ratio)
Procedure, shortened: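 A UAS-controlled beta-lactamase reporter in ER-beta-UAS-bla HEK293T cells reports receptor activation. Compounds act for 16 hr at 37C in 2% charcoal-stripped serum, and a FRET substrate is read by fluorescence after 2 hours.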

[2] = molecular target: Estrogen receptor beta (Homo sapiens) (UniProt Q92731); assay: qHTS assay to identify small molecule antagonists of the estrogen receptor beta (ER-beta) signaling pathway (AID 1259378; active = well fitted inhibition curve with a large enough effect in the signal ratio in the repeat runs, not every such curve was filed as active; the % refers to the signal ratio)
Procedure, shortened: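 ER-beta-UAS-bla HEK293T (GripTite) cells in 2% charcoal-stripped FBS medium were preincubated 6 hr at 37C, dosed with compound, then stimulated with 1 nM E2 (final) for 16 hr; beta-lactamase reporter read by B/G FRET fluorescence after 2 hr substrate loading.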

[3] = qHTS assay to identify small molecule agonists of the androgen receptor (AR) signaling pathway in the presence of an antagonist - cell viability counter screen (AID 1259379); also: nearly all actives have a fitted effect of over 25% in size; also: potency is read from the fitted curve at half-maximal effect
Procedure, shortened: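 Viability counter screen: CellTiter-Fluor fluorescence, measured in the same wells as the luciferase read-out. MDA-kb2 cells, 3,000/well, with nilutamide at 3.0uM final and compounds at 15 concentrations, 16 hr at 37C, 0% CO2.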

[4] = qHTS assay to identify small molecule agonists of the estrogen receptor beta (ER-beta) signaling pathway - cell viability counter screen (AID 1259380); also: nearly all actives have a fitted effect of over 30% in size
Procedure, shortened: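 Luminescence read-out (CellTiter-Glo, 30 min, room temp) taken in the same wells as the beta-lactamase reporter assay; ER-beta-UAS-bla HEK293T cells exposed to DMSO-dissolved compounds for 16 hr at 37C in 2% charcoal-stripped FBS medium.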

[5] = qHTS assay to identify small molecule antagonists of the estrogen receptor beta (ER-beta) signaling pathway - cell viability counter screen (AID 1259382); also: series mostly up to about 92 µM; nearly all actives have a fitted effect of over 55% in size
Procedure, shortened: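 Luminescent ATP read-out (CellTiter-Glo, 30 min, RT) taken in the same wells as the bla reporter assay. HEK293T ER-beta-UAS-bla cells in 2% charcoal-stripped FBS were exposed to compounds with 1nM E2 for 16 hr at 37C.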

[6] = molecular target: Estrogen receptor (Homo sapiens) (UniProt P03372); assay: qHTS assay to identify small molecule agonists of the estrogen receptor alpha (ER-alpha) signaling pathway in the presence of an antagonist (AID 1259383; calls by dose curve; also: top concentration of the series differs between compounds; nearly all actives have a fitted effect of over 15% in size)
Procedure, shortened: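 Luciferase luminescence (ONE-Glo, 30min at room temperature) measured in VM7Luc4E2 cells after 22hr compound exposure at 15 concentrations, with 10.0nM ICI-182,780 final present; cells express endogenous ER-alpha and carry four EREs upstream of luciferase.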

[7] = molecular target: Progesterone receptor (Homo sapiens) (UniProt P06401); assay: qHTS assay to identify small molecule agonists of the progesterone receptor (PR) signaling pathway (AID 1346784; calls by dose curve; also: nearly all actives have a fitted effect of over 30% in size)
Procedure, shortened: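 Agonist mode, quantitative HTS format in a HEK 293T line expressing a UAS-controlled beta-lactamase reporter; 16 hr compound exposure at 37C in 2% charcoal-stripped FBS, then LiveBLAzer B/G FRET fluorescence.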

[8] = qHTS assay to identify small molecule antagonists of the progesterone receptor (PR) signaling pathway - cell viability counter screen (AID 1346798); also: series mostly up to about 92 µM; nearly all actives have a fitted effect of over 50% in size
Procedure, shortened: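 Same-well multiplex: after 16 hr at 37C with compound and R5020 stimulation, HEK293T cells carrying a UAS-bla reporter received LiveBLAzer substrate (2 hr RT), then CellTiter-Glo (30 min RT) for luminescent viability.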

[9] = qHTS assay to identify small molecule antagonists of the TGF-beta/Smad signaling pathway - cell viability counter screen (AID 1346824); also: nearly all actives have a fitted effect of over 50% in size
Procedure, shortened: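 SBE-bla HEK 293T cells were plated overnight at 37 C, then given compounds in DMSO plus TGF-beta1 (added as 0.25 ng/mL solution) for 5 hr. After the bla read, CellTiter-Glo was added to the same wells and luminescence read after 30 min at room temperature.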

[10] = qHTS assay to identify small molecule agonists of the TGF-beta/Smad signaling pathway - cell viability counter screen (AID 1346829); also: top concentration of the series differs between compounds; nearly all actives have a fitted effect of over 45% in size
Procedure, shortened: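 Cytotoxicity counter screen: CellTiter-Glo luminescence (30 min, room temperature) measured in the SBE-bla HEK 293T reporter wells after 5 hr compound treatment at 37 C and the 2 hr substrate step.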

[11] = qHTS assay to identify small molecule agonists of the TGF-beta/Smad signaling pathway (AID 1346859; active = well fitted activation curve with a large enough effect in the signal ratio in the repeat runs, not every such curve was filed as active; the % refers to the signal ratio; also: series mostly up to about 77 µM)
Procedure, shortened: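 Smad-responsive beta-lactamase reporter cells (HEK 293T) received compounds from DMSO stocks after overnight attachment, were incubated 5 hr, then treated 2 hr with FRET substrate before dual-emission fluorescence measurement (405 nm excitation).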

[12] = molecular target: Thyrotropin-releasing hormone receptor (Homo sapiens) (UniProt P34981); assay: qHTS assay to identify small molecule antagonists of the thyrotropin-releasing hormone receptor (TRHR) signaling pathway (AID 1346877; active = well fitted inhibition curve with a large enough effect in the repeat runs, not every such curve was filed as active; also: series mostly up to about 51 µM)
Procedure, shortened: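 HEK293/TRHR cells, 18 h, 37 °C; Ca2+ dye 2 h; cpd 5 min RT; TRH 1 nM final; fluorescence read 3 min, 1 s intervals; 15 concs, triplicate.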

[13] = molecular target: Thyrotropin-releasing hormone receptor (Homo sapiens) (UniProt P34981); assay: qHTS assay to identify small molecule agonists of the thyrotropin-releasing hormone receptor (TRHR) signaling pathway (AID 1346891; calls by dose curve;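 also: HEK293 cells expressing TRHR with calcium dye readout; series mostly up to about 58 µM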)
Procedure, shortened: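 Agonist-mode calcium mobilisation screen: TRHR-transfected HEK293 cells cultured overnight (18 h), dye-loaded for 2 h at 37 °C, exposed to compounds, and monitored by fluorescence for 3 min.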

[14] = Human pregnane X receptor (PXR) small molecule agonists, qHTS cell viability counter screen (AID 1346977); also: nearly all actives have a fitted effect of over 50% in size; also: potency is read from the fitted curve at half-maximal effect
Procedure, shortened: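 Measures live-cell protease fluorescence (CellTiter-Fluor) in PXR-Luc HepG2 cells treated 24hr with compounds at 37C. Cells had 5hr to attach before pin transfer of DMSO solutions.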

[15] = qHTS assay to identify small molecule agonists or antagonists of the thyroid stimulating hormone receptor (TSHR) signaling pathway - wild type cell line counter screen (AID 1259384; calls by dose curve)
Procedure, shortened: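 Wild-type HEK293 cells were plated 18 h at 37 C/5% CO2, pin-dosed with compound plus Ro20-1724 medium, held 30 min at room temperature, then given cAMP-d2 and anti-cAMP-cryptate; fluorescence was read after 1 h. Fifteen concentrations, triplicate.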

[16] = qHTS assay to identify small molecule agonists of the estrogen receptor alpha (ER-alpha) signaling pathway in the presence of an antagonist - cell viability counter screen (AID 1259386);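 also: cells exposed to compounds for 22 h at 37 °C before the viability read; nearly all actives have a fitted effect of over 30% in size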; also: potency is read from the fitted curve at half-maximal effect
Procedure, shortened: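 Read-out: CellTiter-Fluor fluorescence after 1hr reagent incubation, measured in the same wells as the luciferase readout. VM7Luc4E2 cells were exposed to 15 compound concentrations with 10.0nM ICI-182,780 for 22hr at 37C.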

[17] = molecular target: Progesterone receptor (Homo sapiens) (UniProt P06401); assay: qHTS assay to identify small molecule antagonists of the progesterone receptor (PR) signaling pathway (AID 1346795; active = well fitted inhibition curve with a large enough effect in the signal ratio in the repeat runs, not every such curve was filed as active; the % refers to the signal ratio; also: potency is read from the fitted curve at half-maximal effect)
Procedure, shortened: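 HEK293T PR-UAS-bla reporter cells in charcoal-stripped serum (2%) received compound after a 6 hr settling period, followed by R5020 agonist at 1 nM final; 16 hr incubation preceded the FRET substrate step and fluorescence measurement.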

[18] = qHTS assay to identify small molecule agonists of the progesterone receptor (PR) signaling pathway - cell viability counter screen (AID 1346799; calls by dose curve; also: nearly all actives have a fitted effect of over 45% in size)
Procedure, shortened: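 Counter screen for cytotoxicity: compound-treated PR-UAS-bla HEK293T cells (16 hr, 37C, 5% CO2) were assayed with CellTiter-Glo, luminescence measured after 30 min at room temperature.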

[19] = molecular target: Thyrotropin receptor (Homo sapiens) (UniProt P16473); assay: qHTS assay to identify small molecule antagonists of the thyroid stimulating hormone receptor (TSHR) signaling pathway (AID 1259385; calls by dose curve; also: nearly all actives have a fitted effect of over 20% in size)
Procedure, shortened: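 TSHR-HEK293 cells were plated and held 18 h at 37C/5% CO2, then given compound plus Ro20-1724 and stimulated with TSH at 1.5 ng/mL final. After 30 min at room temperature, cAMP was detected with cAMP-d2/anti-cAMP-cryptate (1 h) by fluorescence.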

Sequence of Thyrotropin-releasing hormone receptor (Homo sapiens) (P34981 whole entry, looked up): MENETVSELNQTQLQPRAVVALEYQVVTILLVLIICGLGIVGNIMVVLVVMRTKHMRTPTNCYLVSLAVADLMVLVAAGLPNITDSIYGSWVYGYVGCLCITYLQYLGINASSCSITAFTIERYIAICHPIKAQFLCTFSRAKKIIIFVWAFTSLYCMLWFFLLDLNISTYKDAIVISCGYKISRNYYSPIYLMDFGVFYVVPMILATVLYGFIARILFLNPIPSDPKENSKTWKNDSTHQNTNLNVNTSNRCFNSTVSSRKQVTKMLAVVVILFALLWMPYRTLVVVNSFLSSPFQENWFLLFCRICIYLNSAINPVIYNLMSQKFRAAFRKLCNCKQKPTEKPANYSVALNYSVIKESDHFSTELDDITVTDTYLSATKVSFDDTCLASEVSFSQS
Sequence of Estrogen receptor beta (Homo sapiens) (Q92731 whole entry, looked up): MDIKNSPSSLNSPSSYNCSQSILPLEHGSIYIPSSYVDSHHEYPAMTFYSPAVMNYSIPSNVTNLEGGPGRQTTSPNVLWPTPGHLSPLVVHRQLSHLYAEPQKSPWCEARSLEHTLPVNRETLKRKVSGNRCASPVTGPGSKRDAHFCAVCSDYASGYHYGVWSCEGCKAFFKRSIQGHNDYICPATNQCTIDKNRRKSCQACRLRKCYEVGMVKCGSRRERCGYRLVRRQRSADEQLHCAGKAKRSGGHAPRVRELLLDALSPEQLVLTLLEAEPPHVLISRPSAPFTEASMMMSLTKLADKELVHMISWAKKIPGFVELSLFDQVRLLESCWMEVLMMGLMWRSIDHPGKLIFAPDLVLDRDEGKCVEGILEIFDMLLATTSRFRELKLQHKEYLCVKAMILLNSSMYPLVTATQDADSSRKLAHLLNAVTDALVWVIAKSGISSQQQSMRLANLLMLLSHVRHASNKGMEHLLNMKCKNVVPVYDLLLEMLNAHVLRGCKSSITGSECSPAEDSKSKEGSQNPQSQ
Sequence of Progesterone receptor (Homo sapiens) (P06401 whole entry, looked up): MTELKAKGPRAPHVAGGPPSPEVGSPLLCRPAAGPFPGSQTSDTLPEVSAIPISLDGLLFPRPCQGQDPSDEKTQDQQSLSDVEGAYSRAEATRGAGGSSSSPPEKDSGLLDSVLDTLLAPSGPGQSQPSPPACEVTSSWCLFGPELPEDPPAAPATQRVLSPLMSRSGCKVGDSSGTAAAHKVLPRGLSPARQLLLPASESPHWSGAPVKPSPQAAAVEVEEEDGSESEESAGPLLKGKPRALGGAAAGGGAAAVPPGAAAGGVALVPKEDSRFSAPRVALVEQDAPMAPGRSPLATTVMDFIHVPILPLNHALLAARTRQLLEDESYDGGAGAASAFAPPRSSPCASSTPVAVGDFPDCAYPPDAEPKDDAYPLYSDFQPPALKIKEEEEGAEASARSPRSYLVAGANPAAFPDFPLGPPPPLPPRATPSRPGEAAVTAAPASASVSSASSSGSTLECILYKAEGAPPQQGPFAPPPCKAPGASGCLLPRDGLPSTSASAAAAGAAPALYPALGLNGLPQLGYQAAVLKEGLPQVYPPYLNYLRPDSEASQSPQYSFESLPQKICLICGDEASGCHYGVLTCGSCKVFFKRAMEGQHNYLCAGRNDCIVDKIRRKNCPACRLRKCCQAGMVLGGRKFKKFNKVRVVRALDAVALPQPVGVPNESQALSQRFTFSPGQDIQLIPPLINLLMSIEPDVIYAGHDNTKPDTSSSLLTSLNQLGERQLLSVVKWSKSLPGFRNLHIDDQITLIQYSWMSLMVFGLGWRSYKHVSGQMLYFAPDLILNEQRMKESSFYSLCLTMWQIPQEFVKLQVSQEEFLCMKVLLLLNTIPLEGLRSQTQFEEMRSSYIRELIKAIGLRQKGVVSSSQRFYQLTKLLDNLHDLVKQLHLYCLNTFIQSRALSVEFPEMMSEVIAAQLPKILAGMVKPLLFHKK
Sequence of Estrogen receptor (Homo sapiens) (P03372 whole entry, looked up): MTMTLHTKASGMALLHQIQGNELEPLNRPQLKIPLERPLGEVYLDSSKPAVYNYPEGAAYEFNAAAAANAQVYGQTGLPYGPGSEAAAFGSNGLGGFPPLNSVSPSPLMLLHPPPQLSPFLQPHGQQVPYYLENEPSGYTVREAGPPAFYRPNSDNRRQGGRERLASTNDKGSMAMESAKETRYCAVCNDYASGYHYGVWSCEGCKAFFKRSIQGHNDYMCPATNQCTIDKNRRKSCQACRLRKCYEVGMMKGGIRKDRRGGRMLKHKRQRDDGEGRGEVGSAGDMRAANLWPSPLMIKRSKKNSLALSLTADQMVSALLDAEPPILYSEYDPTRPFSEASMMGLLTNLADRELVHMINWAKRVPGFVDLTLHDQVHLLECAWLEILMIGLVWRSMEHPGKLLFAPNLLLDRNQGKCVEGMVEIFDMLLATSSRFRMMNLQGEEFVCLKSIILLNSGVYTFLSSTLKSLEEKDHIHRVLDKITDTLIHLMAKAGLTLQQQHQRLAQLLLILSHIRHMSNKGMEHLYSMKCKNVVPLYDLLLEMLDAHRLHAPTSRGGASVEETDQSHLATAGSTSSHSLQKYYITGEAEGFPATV
Sequence of Thyrotropin receptor (Homo sapiens) (P16473 whole entry, looked up): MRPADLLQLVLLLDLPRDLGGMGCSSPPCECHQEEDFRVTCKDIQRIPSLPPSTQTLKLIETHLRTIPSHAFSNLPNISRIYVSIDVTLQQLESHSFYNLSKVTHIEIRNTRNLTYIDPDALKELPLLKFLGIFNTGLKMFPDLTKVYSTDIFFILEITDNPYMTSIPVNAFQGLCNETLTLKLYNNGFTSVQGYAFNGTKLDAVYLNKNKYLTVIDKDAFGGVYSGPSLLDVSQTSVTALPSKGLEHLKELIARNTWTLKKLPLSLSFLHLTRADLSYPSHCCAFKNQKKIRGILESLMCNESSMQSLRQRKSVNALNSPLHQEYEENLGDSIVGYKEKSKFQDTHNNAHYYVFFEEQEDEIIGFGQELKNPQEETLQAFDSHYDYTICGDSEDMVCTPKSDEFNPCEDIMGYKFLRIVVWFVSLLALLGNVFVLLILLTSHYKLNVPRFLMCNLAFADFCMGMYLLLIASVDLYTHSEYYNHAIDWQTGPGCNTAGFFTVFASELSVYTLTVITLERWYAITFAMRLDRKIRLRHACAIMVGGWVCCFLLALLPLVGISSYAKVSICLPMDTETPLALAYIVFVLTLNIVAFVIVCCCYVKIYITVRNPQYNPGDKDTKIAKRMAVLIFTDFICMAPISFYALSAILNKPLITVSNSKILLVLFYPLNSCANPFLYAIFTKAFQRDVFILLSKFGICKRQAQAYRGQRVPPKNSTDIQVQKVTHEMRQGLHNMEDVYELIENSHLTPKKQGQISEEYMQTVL

Row | SMILES | Potency [1] | Potency [2] | Potency [3] | Potency [4] | outcome [5] | outcome [6] | Potency [7] | Potency [8] | outcome [9] | outcome [10] | outcome [11] | outcome [12] | Potency [13] | Potency [14] | outcome [15] | Potency [16] | Potency [17] | Potency [18] | outcome [19]
1 | Cc1ncc([C@@H](CCCCCCc2ccc3c(n2)NCCC3)CC(=O)O)cn1 | inactive | inactive | inactive | inactive | inactive | inactive | inactive | inactive | inactive | inactive | inactive | inactive | inactive | inactive | – | – | – | – | –
2 | Cc1nc(C2CCCCC2)c(-c2ccc(S(N)(=O)=O)c(F)c2)o1 | inactive | inactive | inactive | inactive | inactive | inactive | inactive | – | inactive | inactive | inactive | inactive | inactive | inactive | inactive | inactive | 26.6 µM (active) | – | –
3 | CC(CC=O)CC(C)(C)C (stereo not drawn) | inactive | inactive | inactive | inactive | inactive | inactive | – | inactive | – | inactive | inactive | inactive | inactive | – | inactive | inactive | inactive | inactive | –
4 | CC(=O)c1ccccc1[N+](=O)[O-] | inactive | inactive | inactive | inactive | inactive | inactive | inactive | inactive | – | inactive | inactive | inactive | – | inactive | inactive | inactive | – | inactive | inactive
5 | CCOC(=O)c1ccccc1 | inactive | inactive | inactive | inactive | inactive | inactive | inactive | inactive | inactive | inactive | inactive | inactive | inactive | inactive | – | inactive | inactive | inactive | –
6 | CC(=O)Nc1ccc(OCC(O)CNC(C)C)cc1 (stereo not drawn) | inactive | inactive | inactive | inactive | inactive | – | inactive | inactive | inactive | inactive | inactive | inactive | inactive | inactive | inactive | inactive | inactive | inactive | inactive
7 | CC1=NN(c2cc(S(=O)(=O)O)ccc2Cl)C(=O)C1N=Nc1ccccc1 (stereo not drawn) | inactive | inactive | 27.3 µM (active) | inactive | inactive | inactive | inactive | – | inactive | inactive | inactive | – | inactive | 61.1 µM (active) | inactive | 27.3 µM (active) | inactive | inactive | –
8 | CC1=C(C/C=C(\C)CCC[C@H](C)CCC[C@H](C)CCCC(C)C)C(=O)c2ccccc2C1=O | inactive | inactive | inactive | inactive | inactive | – | inactive | inactive | inactive | inactive | inactive | – | – | inactive | inactive | inactive | inactive | inactive | inactive
